Compounds with a hit are over-represented: about 1.6% of the library has one in this group of screens.
KCNQ2 block – KCNQ2 (rat) channel inhibition. CHO-K1 KCNQ2, FluxOR thallium flux, 20 min; active compounds read low. B-score at 10 µM. 310,000 compounds, 1.1% hits;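 active = fluorescence ratio B-score at most minus 3 library SDs, with starting brightness B-score within 2 library SDs, cut at about -5.5 in these data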
KCNQ2 pot – KCNQ2 (rat) channel potentiation. B-score at 10 µM. O88943. 310,000 compounds, 0.54% hits. CHO-K1 KCNQ2, FluxOR thallium flux fluorescence; active compounds read high. AID 2239;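 active = fluorescence ratio B-score at least 3 SD of library B-scores, with initial fluorescence B-score within 3 of them, cut at about 5.3 in these data; same plate scores as AID 2156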;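 also: B-score of peak minus minimum over baseline fluorescence ratio after K+ and Tl+ stimulus; positive B-score means potentiation of KCNQ2 with more thallium influx and brighter signal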
KCNQ2 block conf – confirmation of rat KCNQ2 potassium channel inhibitors; shares compounds with KCNQ2 block; KCNQ2-expressing cells, thallium flux, inhibition; active compounds read low; activity change, negative = inhibition, % at 10 µM; 1,000 compounds, 57% hits;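 also: 0% = vehicle wells and values are ratio percent relative to vehicle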
KCNQ1 spec – human KCNQ1 activity in KCNQ2 inhibitor specificity screen; shares compounds with KCNQ2 block; KCNQ1-expressing cells, FluxOR thallium flux fluorescence; active compounds read low; activity change, negative = inhibition, % at 10 µM; 1,000 compounds, 15% hits;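 active = activity change at least 3 SD of negative controls below their mean in both duplicate wells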;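 also: CHO cells stably transfected with KCNQ1 and depolarized by potassium stimulus; peak minus minimum fluorescence over baseline after thallium addition; 0% = vehicle negative control and -100% = blank without thallium stimulus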
Target sequence (P51787 whole entry, looked up): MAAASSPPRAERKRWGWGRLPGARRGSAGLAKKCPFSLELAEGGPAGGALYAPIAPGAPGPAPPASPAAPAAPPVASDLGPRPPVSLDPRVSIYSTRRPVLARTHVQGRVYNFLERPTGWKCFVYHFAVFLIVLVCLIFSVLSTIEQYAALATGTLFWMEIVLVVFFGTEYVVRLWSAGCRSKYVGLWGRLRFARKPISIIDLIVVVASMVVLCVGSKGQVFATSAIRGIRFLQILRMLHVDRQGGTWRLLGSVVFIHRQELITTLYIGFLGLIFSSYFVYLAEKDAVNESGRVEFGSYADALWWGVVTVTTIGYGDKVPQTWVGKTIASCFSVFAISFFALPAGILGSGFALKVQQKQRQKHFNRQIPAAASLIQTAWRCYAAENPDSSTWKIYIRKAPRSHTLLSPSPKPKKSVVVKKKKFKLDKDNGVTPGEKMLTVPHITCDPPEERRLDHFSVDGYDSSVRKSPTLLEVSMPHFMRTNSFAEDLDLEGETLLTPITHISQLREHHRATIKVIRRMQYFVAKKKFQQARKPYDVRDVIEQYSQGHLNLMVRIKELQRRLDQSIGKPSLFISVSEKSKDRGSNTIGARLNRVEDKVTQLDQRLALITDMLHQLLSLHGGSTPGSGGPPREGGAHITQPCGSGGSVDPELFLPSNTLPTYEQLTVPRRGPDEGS
CHO parental ctr – KCNQ2 inhibitor counter-screen hit in parental CHO cells; 1,000 compounds, 14% hits; shares compounds with KCNQ2 block; activity change, % at 10 µM; thallium flux counter-screen; active compounds read low; AID 493029;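 also: 0% = vehicle negative controls with stimulus buffer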
KCNQ2 inh confirm – rat KCNQ2 inhibition confirmed by electrophysiology; 550 compounds, 49% hits; calls only at 10 µM; shares compounds with KCNQ2 block; KCNQ2-expressing cells, automated patch clamp current
An asterisk follows results filed as active; i = inactive; / = not tested or not shown; + = active, no number. Unless noted, no rule for the calls is given here.

SMILES	KCNQ2 block	KCNQ2 pot	KCNQ2 block conf	KCNQ1 spec	CHO parental ctr	others
COC(=O)c1c(-c2c(Cl)cccc2Cl)noc1NC(=O)NN1CCOCC1	i	/	/	/	/
CC1CCN(C(=O)/C(=C/c2ccccc2Cl)c2ccccc2)CC1	-7.51*	-7.51	-32.5%*	i	i	KCNQ2 inh confirm=i
Oc1ccccc1/C=N/n1cnn(Cc2ccccc2Cl)c1=S	i	0.92	/	/	/
COc1cc(CC(=O)NCCCc2ccccc2)cc(OC)c1OC	i	0.32	/	/	/
Cn1c(=O)c2c(nc(CN3CCc4ccccc4C3)n2Cc2ccc(F)cc2)n(C)c1=O	i	/	/	/	/
CCC(C(=O)Nc1cccnc1)n1c(=O)[nH]c2ccccc2c1=O (configuration not stated)	i	1.71	/	/	/
CCc1ccc(-c2nc(CSCC(=O)N3CCN(c4ccccn4)CC3)c(C)o2)cc1	-10.1*	-10.1	-37.5%*	-40.0%*	-32.5%*	KCNQ2 inh confirm=i
O=C(NC12CC3CC(CC(C3)C1)C2)N(Cc1ccccc1)Cc1ccncc1	-10.9*	-10.9	-34.0%*	i	i	KCNQ2 inh confirm=+
O=C(Nc1cccc(Cl)c1)C1CC1c1ccccc1 (configuration not stated)	i	0.27	/	/	/
CCOC(=O)N1CCN(S(=O)(=O)c2cc(OCC(=O)NC3CCCCC3)c(C)cc2Cl)CC1	i	0.18	/	/	/
CCN(CC)CC(=O)Nc1sc(C)cc1C(=O)c1ccc(C)cc1	-6.69*	-6.69	-23.0%*	i	i	KCNQ2 inh confirm=i
COc1ccc(/C=C/C(=O)Nc2ccccc2C(=O)N2CCCC2)cc1	i	/	/	/	/
CCC(C(=O)OCC(=O)NC(=O)c1ccccc1)c1ccccc1 (configuration not stated)	i	/	/	/	/
Cc1ccc(C(C)C)c(OCCN)c1	i	0.89	/	/	/
Cc1onc(-c2ccccc2)c1C(=O)Nc1nc(-c2ccccc2)cs1	-7.24*	-7.24	i	i	i
COc1cc(NC(=O)C(C)Oc2ccccc2)c(OC)cc1NC(=O)c1ccccc1 (configuration not stated)	i	/	/	/	/
CCCOP(=O)(c1ccc(N(C)C)cc1)C(O)c1c(Cl)cccc1Cl (configuration not stated)	i	0.59	/	/	/
COc1ccccc1C(=O)NNC(=O)C(=O)NC(C)(C)C	i	3.82	/	/	/
c1ccc(C2CCC(N3CCN(c4ccccc4)CC3)CC2)cc1 (configuration not stated)	i	/	/	/	/
Cc1cc(C(=O)NCc2ccc3c(c2)OCO3)ccc1[N+](=O)[O-]	i	3.62	/	/	/
CC(=O)Nc1ccc(NC(=O)C(C)OC(=O)CCc2c[nH]c3ccccc23)cc1 (configuration not stated)	i	1.47	/	/	/
COc1ccccc1NC(=O)c1csc2c1CCCC2	i	/	/	/	/
CC(C)(C)OC(=O)N1CCC[C@H]1c1nnc(SCc2ccc(Cl)cc2Cl)o1	-7.16*	-7.16	i	i	i
Cc1csc2nc(CSc3ccc(Cl)cc3)cn12	-10.7*	-10.7	-37.5%*	-43.0%*	-35.0%*	KCNQ2 inh confirm=+
O=C(/C=C/c1ccco1)NC(=S)Nc1ccccc1N1CCOCC1	-7.25*	-7.25	i	i	i
SMILES	KCNQ2 block	KCNQ2 pot	KCNQ2 block conf	KCNQ1 spec	CHO parental ctr	others
COc1ccc(NC(=O)CN2C(=O)NC3(CC(C)CC(C)(C)C3)C2=O)cc1S(=O)(=O)N1CCCCC1 (configuration not stated)	-8.89*	-8.89	i	i	i
Cc1ccc(OCc2nc(C#N)c(N3CCN(Cc4ccccc4)CC3)o2)cc1	-7.85*	-7.85	i	i	i
COc1ccc(NC(=O)c2c3c(nc4ccccc24)CCN(Cc2ccccc2)C3)c(OC)c1	-11.4*	-11.4	i	i	i
CS(=O)(=O)c1ccc(-c2nnc(NC(=O)c3ccco3)o2)cc1	i	0.06	/	/	/
CCCCN1C(=O)N(c2nnc(C(C)(C)C)s2)C(O)C1c1ccc(C)cc1 (configuration not stated)	i	/	/	/	/
COC(=O)c1cc(S(=O)(=O)NCc2cccs2)c[nH]1	i	/	/	/	/
COc1ccc(C2=CC(=O)C=CC2=O)cc1	i	1.32	/	/	/
CCOc1ccc(C(=O)NCc2ccco2)cc1OC	i	1.18	/	/	/
CCCCCNC(=O)c1cccc(S(=O)(=O)N2CC3(C)CC2CC(C)(C)C3)c1 (configuration not stated)	i	2.23	/	/	/
COc1ccc(Nc2cc(Cl)nc(N)n2)cc1OC	i	0.8	/	/	/
O=C(NC1CCCc2ccccc21)c1cccc(Br)c1 (configuration not stated)	i	/	/	/	/
O=c1cc(CN2CCc3ccccc32)c2ccc(O)cc2o1	i	/	/	/	/
CCOc1ccc(NC(=O)CN(C)C(=O)c2ccc3c(c2)C(=O)N(CCC(C)C)C3=O)cc1OCC	i	/	/	/	/
C=CCNC(=O)C1CCC(=O)N1S(=O)(=O)c1ccc(C)cc1 (configuration not stated)	i	/	/	/	/
Cc1ccccc1NC(=O)c1ccccc1N(C)S(=O)(=O)c1ccccc1	-7.63*	-7.63	-20.5%*	i	i	KCNQ2 inh confirm=+
COc1ccc(C(=O)NC(=S)Nc2ccc(S(N)(=O)=O)cc2)cc1	i	1.6	/	/	/
Cc1c(Cl)cccc1S(=O)(=O)Nc1ccnn1C	i	2.4	/	/	/
COc1ccccc1NC(=O)C(=O)NCC(c1ccco1)N1CCc2ccccc21 (configuration not stated)	-7.15*	-7.15	i	i	i
Cc1ccc(N(C)S(=O)(=O)c2cc(-c3cnc(C4CC4)o3)ccc2C)cc1	-7.22*	-7.22	-15.0%*	i	i	KCNQ2 inh confirm=i
O=C(Nc1ccccc1N1CCOCC1)c1cc(-c2ccco2)nc2ccccc12	-7.02*	-7.02	-54.0%*	-54.5%*	-50.0%*	KCNQ2 inh confirm=+
Cc1ccc(C(=O)NCC(=O)OC(C)C(=O)NC2CCCc3ccccc32)cc1 (configuration not stated)	i	/	/	/	/
COc1ccccc1C(=O)NCC(c1cccs1)N1CCc2ccccc21 (configuration not stated)	-7.15*	-7.15	i	i	i
C/C(N)=C(/C#N)C(=O)COC(=O)c1ccc(OCC2CCCO2)cc1 (configuration not stated)	i	0.62	/	/	/
CC(=O)Nc1ccc(S(=O)(=O)N(C)CC(=O)OC(C)C(=O)N(C)Cc2ccccc2)cc1 (configuration not stated)	i	0.46	/	/	/
CCCCCCCCCCCCCCCC(O)C(N)CO (configuration not stated)	-10.1*	-10.1	i	i	i
SMILES	KCNQ2 block	KCNQ2 pot	KCNQ2 block conf	KCNQ1 spec	CHO parental ctr	others
Cc1cccc(C(C)C)c1NC(=O)COC(=O)CCN1C(=O)C2CC=CCC2C1=O (configuration not stated)	i	/	/	/	/
COc1ccc(Cl)cc1NC(=S)Nc1ccccc1C	i	0.54	/	/	/
O=C(NCC1CCCO1)c1cccc(S(=O)(=O)N2CCOCC2)c1 (configuration not stated)	i	/	/	/	/
CCN(CCNC(=O)C1CCN(Cc2nc(-c3cccc(Cl)c3)oc2C)CC1)c1ccccc1	-12.4*	-12.4	-26.5%*	i	i	KCNQ2 inh confirm=i
O=C(NCc1cccs1)c1cc(-c2ccccc2)nc2ccccc12	i	0.3	/	/	/
Cc1ccccc1OCC(=O)Nc1ccc(S(=O)(=O)N2CCCC2)cc1	i	/	/	/	/
CC(C)c1ccc2c(c1)[C@H]1OCC[C@H]1[C@@H](c1cccs1)N2	i	0.57	/	/	/
Cc1cc(C)cc(C(=O)Nn2cnnc2)c1	i	/	/	/	/
